Experimental data as given in PubChem BioAssay (EPA / NIEHS).
Activity calls are given as the source filed them. Rule for the calls: active = hit-call score of the fitted dose curve at least 0.9, where 1 is the maximum; inactive = score below 0.9.

Experiments:
Details in all cases: mRNA level, 48 h; actives raise or lower the signal
[1] = read-out: Insulin Like Growth Factor 1 (IGF1), IGF1 (gene 3479); assay: LTEA_HepaRG_IGF1: Life Technologies and Expression Analysis (LTEA) Assay for Insulin Like Growth Factor 1 (IGF1) using HepaRG (AID 2283506)
In short: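 Differentiated human HepaRG cells were dosed for 48 h in serum-free induction medium with 0.5% DMSO, eight half-log concentrations up to 100 uM, in duplicate. IGF1 mRNA was quantified by qRT-PCR normalized to ACTB, GAPDH, POLR2A; bidirectional fitting versus DMSO.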

[2] = read-out: Intercellular Adhesion Molecule 1 (ICAM1), ICAM1 (gene 3383); assay: LTEA_HepaRG_ICAM1: Life Technologies and Expression Analysis (LTEA) Assay for Intercellular Adhesion Molecule 1 (ICAM1) using HepaRG (AID 2283507)
In short: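 Differentiated HepaRG cells in serum-free induction medium were exposed in duplicate for 48 h to eight half-log concentrations up to 100 uM in 0.5% DMSO. Transcript levels were measured by qRT-PCR normalized to ACTB, GAPDH and POLR2A; bidirectional fits relative to DMSO.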

[3] = read-out: Insulin-like growth factor-binding protein 1 (IGFBP1), IGFBP1 (gene 3484); assay: LTEA_HepaRG_IGFBP1: Life Technologies and Expression Analysis (LTEA) Assay for Insulin-like growth factor-binding protein 1 (IGFBP1) using HepaRG (AID 2283508)
In short: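 Differentiated human HepaRG cells in serum-free induction medium were exposed in duplicate for 48 h to eight concentrations, top 100 uM with half-log dilutions, in 0.5% DMSO. Transcript levels came from qRT-PCR normalised to ACTB, GAPDH and POLR2A, fitted bidirectionally against DMSO.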

[4] = read-out: Interleukin 6 (IL6), IL6 (gene 3569); assay: LTEA_HepaRG_IL6: Life Technologies and Expression Analysis (LTEA) Assay for Interleukin 6 (IL6) using HepaRG (AID 2283509)
In short: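 Differentiated human HepaRG cells, plated 48 h then switched to serum-free induction medium, were exposed in duplicate for 48 h to eight half-log concentrations up to 100 uM in 0.5% DMSO. IL6 mRNA measured by qRT-PCR, normalized to ACTB/GAPDH/POLR2A.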

[5] = read-out: Interleukin 6 Receptor (IL6R), IL6R (gene 3570); assay: LTEA_HepaRG_IL6R: Life Technologies and Expression Analysis (LTEA) Assay for Interleukin 6 Receptor (IL6R) using HepaRG (AID 2283510)
In short: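 Differentiated human HepaRG cells, plated 48 h then switched to serum-free induction medium, were dosed in duplicate for 48 h at eight half-log concentrations up to 100 uM in 0.5% DMSO. IL6R mRNA quantified by qRT-PCR, normalized to ACTB/GAPDH/POLR2A; bidirectional fit versus DMSO.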

[6] = read-out: Keratin 19 (KRT19), KRT19 (gene 3880); assay: LTEA_HepaRG_KRT19: Life Technologies and Expression Analysis (LTEA) Assay for Keratin 19 (KRT19) using HepaRG (AID 2283512)
In short: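 Differentiated human HepaRG cells, plated 48 h, were exposed in duplicate for 48 h in serum-free induction medium to eight half-log concentrations up to 100 uM in 0.5% DMSO. KRT19 mRNA was quantified by qRT-PCR, normalized to ACTB, GAPDH and POLR2A, and fitted bidirectionally versus DMSO.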

[7] = read-out: JUN Transcription Factor, JUN (gene 3725); assay: LTEA_HepaRG_JUN: Life Technologies and Expression Analysis (LTEA) Assay for JUN Transcription Factor using HepaRG (AID 2283513)
In short: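 Differentiated HepaRG cells were exposed to chemicals for 48 h in serum-free induction medium, 8 concentrations from 100 uM in half-log steps, 0.5% DMSO vehicle, in duplicate. JUN mRNA was quantified by TaqMan qRT-PCR, normalized to ACTB, GAPDH, POLR2A.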

[8] = read-out: Lipase C (LIPC), LIPC (gene 3990); assay: LTEA_HepaRG_LIPC: Life Technologies and Expression Analysis (LTEA) Assay for Lipase C (LIPC) using HepaRG (AID 2283514)
In short: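 Differentiated human HepaRG cells in serum-free induction medium were exposed in duplicate for 48 h to eight concentrations (top 100 uM, half-log steps, 0.5% DMSO). LIPC mRNA was quantified by TaqMan qRT-PCR, normalized to ACTB, GAPDH and POLR2A, with bidirectional fitting versus DMSO.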

[9] = read-out: Lipoprotein lipase (LPL), LPL (gene 4023); assay: LTEA_HepaRG_LPL: Life Technologies and Expression Analysis (LTEA) Assay for Lipoprotein lipase (LPL) using HepaRG (AID 2283515)
In short: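 Differentiated human HepaRG cells in serum-free induction medium were exposed in duplicate for 48 h to eight half-log concentrations (top 100 uM) in 0.5% DMSO. LPL mRNA was quantified by TaqMan qRT-PCR, normalized to ACTB, GAPDH and POLR2A.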

[10] = read-out: MicroRNA 122 (MIR122), gene 406906; assay: LTEA_HepaRG_MIR122: Life Technologies and Expression Analysis (LTEA) Assay for MicroRNA 122 (MIR122) using HepaRG (AID 2283516); note: the transcript read is the microRNA miR-122
In short: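 Differentiated human HepaRG cells were exposed 48 h in serum-free induction medium to eight half-log concentrations (top 100 uM, 0.5% DMSO). Transcript level was measured by TaqMan qRT-PCR, normalized to ACTB, GAPDH and POLR2A, and fitted bidirectionally versus DMSO.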

[11] = read-out: matrix metalloproteinase-10 (MMP10), MMP10 (gene 4319); assay: LTEA_HepaRG_MMP10: Life Technologies and Expression Analysis (LTEA) Assay for matrix metalloproteinase-10 (MMP10) using HepaRG (AID 2283517)
In short: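 HepaRG, collagen I, ~100,000 cells/well; serum-free induction medium; 48 h exposure, duplicate, 8-pt half-log to 100 uM, 0.5% DMSO. Readout: TaqMan qRT-PCR, normalized to ACTB/GAPDH/POLR2A; bidirectional fit vs DMSO.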

[12] = read-out: MYC, MYC (gene 4609); assay: LTEA_HepaRG_MYC: Life Technologies and Expression Analysis (LTEA) Assay for MYC using HepaRG (AID 2283518)
In short: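 Differentiated human HepaRG cells, plated 48 h then switched to serum-free induction medium, were exposed in duplicate for 48 h to 8-point half-log series up to 100 uM in 0.5% DMSO. MYC mRNA measured by qRT-PCR, normalized to ACTB/GAPDH/POLR2A.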

[13] = read-out: Paternally Expressed 10 (PEG10), PEG10 (gene 23089); assay: LTEA_HepaRG_PEG10: Life Technologies and Expression Analysis (LTEA) Assay for Paternally Expressed 10 (PEG10) using HepaRG (AID 2283520)
In short: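 Differentiated HepaRG cells, plated 48 h then switched to serum-free induction medium, were exposed in duplicate for 48 h to eight half-log concentrations topping at 100 uM in 0.5% DMSO. PEG10 mRNA was quantified by TaqMan qRT-PCR, normalised to ACTB, GAPDH and POLR2A.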

[14] = read-out: Nuclear factor NF-kappa-B p105 subunit (Homo sapiens) (UniProt P19838); assay: LTEA_HepaRG_NFKB1: Life Technologies and Expression Analysis (LTEA) Assay for Nuclear Factor Kappa B Subunit 1 (NFKB1) using HepaRG (AID 2283521);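 note: TaqMan qRT-PCR transcript normalised to ACTB GAPDH and POLR2A housekeeping genes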
In short: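 NFKB1 transcript was measured by TaqMan qRT-PCR on Fluidigm arrays, normalised to three housekeeping genes and fitted in both directions against 0.5% DMSO. HepaRG cells were dosed in duplicate for 48 h in serum-free induction medium, eight half-log steps from 100 uM.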

[15] = read-out: Protein phosphatase 2A (PPP2R4), PTPA (gene 5524); assay: LTEA_HepaRG_PPP2R4: Life Technologies and Expression Analysis (LTEA) Assay for Protein phosphatase 2A (PPP2R4) using HepaRG (AID 2283522)
In short: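 Differentiated HepaRG cells in serum-free induction medium were exposed in duplicate for 48 h to eight concentrations, top 100 uM with half-log dilutions, in 0.5% DMSO. PPP2R4 mRNA was quantified by TaqMan qRT-PCR, normalized to ACTB, GAPDH and POLR2A.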

[16] = read-out: Phosphatase and tensin (PTEN), PTEN (gene 5728); assay: LTEA_HepaRG_PTEN: Life Technologies and Expression Analysis (LTEA) Assay for Phosphatase and tensin (PTEN) using HepaRG (AID 2283523)
In short: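 Differentiated human HepaRG cells, plated 48 h then switched to serum-free induction medium, were exposed in duplicate for 48 h to eight half-log concentrations up to 100 uM in 0.5% DMSO. PTEN mRNA measured by TaqMan qRT-PCR, normalized to ACTB/GAPDH/POLR2A, bidirectional fit versus DMSO.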

[17] = read-out: solute carrier (SLC22A1), SLC22A1 (gene 6580); assay: LTEA_HepaRG_SLC22A1: Life Technologies and Expression Analysis (LTEA) Assay for solute carrier (SLC22A1) using HepaRG (AID 2283524)
In short: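 Human HepaRG cells were plated 48 h, switched to serum-free induction medium, then exposed in duplicate for 48 h to 8-point half-log series from 100 uM in 0.5% DMSO. SLC22A1 mRNA measured by qRT-PCR, normalized to ACTB/GAPDH/POLR2A, fitted bidirectionally versus DMSO.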

[18] = read-out: Pyruvate Dehydrogenase Kinase 4 (PDK4), PDK4 (gene 5166); assay: LTEA_HepaRG_PDK4: Life Technologies and Expression Analysis (LTEA) Assay for Pyruvate Dehydrogenase Kinase 4 (PDK4) using HepaRG (AID 2283525)
In short: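 Differentiated human HepaRG cells, pre-cultured 48 h, were exposed in duplicate for 48 h in serum-free induction medium to eight half-log concentrations up to 100 uM in 0.5% DMSO. PDK4 mRNA was quantified by qRT-PCR, normalized to ACTB, GAPDH and POLR2A, bidirectional fitting versus DMSO.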

Measured: outcome

Nuclear factor NF-kappa-B p105 subunit (Homo sapiens), sequence (P19838 whole entry, looked up): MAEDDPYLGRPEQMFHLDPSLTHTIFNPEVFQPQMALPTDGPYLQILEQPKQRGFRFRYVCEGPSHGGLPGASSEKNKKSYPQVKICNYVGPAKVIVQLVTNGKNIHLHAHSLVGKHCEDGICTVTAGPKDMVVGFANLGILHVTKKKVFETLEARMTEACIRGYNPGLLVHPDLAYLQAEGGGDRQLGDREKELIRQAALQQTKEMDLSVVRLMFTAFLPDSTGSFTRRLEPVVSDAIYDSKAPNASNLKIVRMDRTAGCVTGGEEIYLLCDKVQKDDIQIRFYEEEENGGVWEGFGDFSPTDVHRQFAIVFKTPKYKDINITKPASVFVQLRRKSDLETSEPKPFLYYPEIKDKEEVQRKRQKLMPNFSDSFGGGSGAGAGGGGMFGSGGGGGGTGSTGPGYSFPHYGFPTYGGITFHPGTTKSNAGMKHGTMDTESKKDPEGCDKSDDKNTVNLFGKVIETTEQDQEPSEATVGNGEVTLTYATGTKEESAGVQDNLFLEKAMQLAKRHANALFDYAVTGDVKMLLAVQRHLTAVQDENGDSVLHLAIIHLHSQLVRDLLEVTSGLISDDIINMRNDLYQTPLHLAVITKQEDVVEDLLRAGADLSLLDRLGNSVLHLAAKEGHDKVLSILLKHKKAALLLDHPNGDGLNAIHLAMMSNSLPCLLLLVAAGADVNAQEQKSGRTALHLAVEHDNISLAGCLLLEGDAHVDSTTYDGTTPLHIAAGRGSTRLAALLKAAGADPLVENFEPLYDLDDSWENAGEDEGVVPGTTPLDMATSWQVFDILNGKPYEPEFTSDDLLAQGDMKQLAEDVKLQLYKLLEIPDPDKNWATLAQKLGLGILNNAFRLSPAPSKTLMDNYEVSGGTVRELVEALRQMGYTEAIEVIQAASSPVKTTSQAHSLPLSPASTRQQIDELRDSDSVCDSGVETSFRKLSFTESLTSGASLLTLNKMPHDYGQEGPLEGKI

Cc1ccc(N(C)C)cc1
inactive: [1] | [2] | [3] | [4] | [5] | [6] | [7] | [8] | [9] | [10] | [11] | [12] | [13] | [14] | [15] | [16] | [17] | [18]

O=C(O)CCCCC(=O)O
inactive: [1] | [2] | [3] | [4] | [5] | [6] | [7] | [8] | [9] | [10] | [11] | [12] | [13] | [14] | [15] | [16] | [17] | [18]

NCCO
inactive: [1] | [2] | [3] | [4] | [5] | [6] | [7] | [8] | [9] | [10] | [11] | [12] | [13] | [15] | [16] | [17] | [18]

Cc1cc(=O)[nH]c(=S)[nH]1
inactive: [1] | [2] | [3] | [4] | [5] | [6] | [7] | [8] | [9] | [10] | [11] | [12] | [13] | [14] | [15] | [16] | [17] | [18]
